# According to PubChem BioAssay AID1159580 (chemical genetic matrix, 2015):
# Among all 5,500 compounds or so, about 2,000 (36%) were called active. Another 18% or so got no clear call; they are omitted. This is one part of the list. Unmarked numbers belong to inactive results. No stated cut-off is given here; in the data, active means normalized growth mostly below about 0.91 (no sharp cut-off); inconclusive means no clear call, values can overlap the other calls; inactive means mostly above about 0.92.
# Assay: chemical genetic growth profiling, strain panel (AID 1159580);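 further: tested at 20 µM; growth read once vehicle control cultures reached saturation at 30 °C; 1 = growth at the plate median or of vehicle wells; lower values mean less growth of the strain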
# Conditions: S. cerevisiae deletion strains, growth OD
# [1] = locus YDL101C, strain DUN1, hits give low values
# [2] = locus YHR030C, strain SLT2, hits give low values
# [3] = locus YJR075W, strain HOC1, hits give low values
# [4] = locus YMR307W, strain GAS1, hits give low values
# [5] = locus YNL322C, strain KRE1, hits give low values
# [6] = locus YPL241C, strain CIN2, hits give low values
smiles,measurement,setting,value
O=C1CC(c2ccccc2)=NO1,normalized growth,"locus YAL013W, strain DEP1, hits give low values",0.683 (active)
same,normalized growth,"locus YBR229C, strain ROT2, hits give low values",0.336 (active)
same,normalized growth,[1],0.395 (active)
same,normalized growth,"locus YEL061C, strain CIN8, hits give low values",0.862 (active)
same,normalized growth,"locus YGR078C, strain PAC10, hits give low values",0.174 (active)
same,normalized growth,[2],0.615 (active)
same,normalized growth,"locus YHR087W, strain rtc3, hits give low values",0.419 (active)
same,normalized growth,"locus YJL187C, strain SWE1, hits give low values",0.298 (active)
same,normalized growth,"locus YJR043C, strain POL32, hits give low values",0.566 (active)
same,normalized growth,[3],0.3 (active)
same,normalized growth,"locus YKL190W, strain CNB1, hits give low values",0.987
same,normalized growth,"locus YLR039C, strain RIC1, hits give low values",1.11
same,normalized growth,"locus YLR058C, strain SHM2 (second series), hits give low values",0.431 (active)
same,normalized growth,"locus YLR085C, strain ARP6, hits give low values",0.432 (active)
same,normalized growth,"locus YLR262C, strain YPT6, hits give low values",1.08
same,normalized growth,"locus YML094W, strain GIM5, hits give low values",0.743 (active)
same,normalized growth,"locus YMR219W, strain ESC1, hits give low values",0.26 (active)
same,normalized growth,[4],0.511 (active)
same,normalized growth,"locus YNL153C, strain GIM3, hits give low values",0.0697 (active)
same,normalized growth,"locus YNL298W, strain CLA4 (second series), hits give low values",0.797 (active)
same,normalized growth,[5],0.737 (active)
same,normalized growth,"locus YNR030W, strain Alg12, hits give low values",0.803 (active)
same,normalized growth,"locus YPL055C, strain LGE1, hits give low values",0.666 (active)
same,normalized growth,[6],0.68 (active)
same,normalized growth,"locus YPR135W, strain CTF4, hits give low values",0.528 (active)
CSc1c(C#N)c(-c2ccc(Cl)cc2)nn1C(=O)c1ccccc1Cl,normalized growth,"locus YAR019C, strain CDC15, hits give low values",0.966
same,normalized growth,"locus YBL105C, strain PKC1, hits give low values",0.95
same,normalized growth,"locus YBR135W, strain CKS1, hits give low values",0.957
same,normalized growth,"locus YBR136W, strain MEC1, hits give low values",0.951
same,normalized growth,"locus YBR160W, strain CDC28, hits give low values",0.951
same,normalized growth,"locus YDL017W, strain CDC7, hits give low values",0.946
same,normalized growth,"locus YDL028C, strain MPS1, hits give low values",0.951
same,normalized growth,[1],0.94
same,normalized growth,"locus YDL108W, strain KIN28, hits give low values",0.954
same,normalized growth,"locus YDL132W, strain cdc53, hits give low values",0.948
same,normalized growth,"locus YDL214C, strain PRR2, hits give low values",0.964
same,normalized growth,"locus YDR052C, strain DBF4, hits give low values",0.957
same,normalized growth,"locus YDR054C, strain cdc34, hits give low values",0.941
same,normalized growth,"locus YDR226W, strain ADK1, hits give low values",0.933
same,normalized growth,"locus YDR477W, strain SNF1, hits give low values",0.938
same,normalized growth,"locus YER123W, strain YCK3, hits give low values",0.946
same,normalized growth,"locus YER133W, strain GLC7, hits give low values",0.962
same,normalized growth,"locus YFL009W, strain cdc4, hits give low values",0.951
same,normalized growth,"locus YFL029C, strain CAK1, hits give low values",0.958
same,normalized growth,"locus YFR003C, strain YPI1, hits give low values",0.954
same,normalized growth,"locus YFR019W, strain FAB1, hits give low values",1
same,normalized growth,"locus YFR028C, strain CDC14, hits give low values",0.948
same,normalized growth,"locus YGR040W, strain KSS1, hits give low values",0.931
same,normalized growth,"locus YGR052W, strain FMP48, hits give low values",0.97
same,normalized growth,"locus YGR092W, strain DBF2, hits give low values",0.895
same,normalized growth,[2],1.03
same,normalized growth,"locus YHR079C, strain IRE1, hits give low values",1.03
same,normalized growth,"locus YHR082C, strain KSP1, hits give low values",1.01
same,normalized growth,"locus YHR205W, strain SCH9, hits give low values",0.872
same,normalized growth,"locus YIL147C, strain SLN1, hits give low values",0.949
same,normalized growth,"locus YJL095W, strain BCK1, hits give low values",0.9
same,normalized growth,"locus YJL128C, strain PBS2, hits give low values",0.921
same,normalized growth,"locus YJL157C, strain FAR1, hits give low values",0.965
same,normalized growth,"locus YJR016C, strain ILV3, hits give low values",0.945
same,normalized growth,"locus YJR066W, strain TOR1 (second series), hits give low values",0.946
same,normalized growth,"locus YJR066W, strain TOR1, hits give low values",1
same,normalized growth,"locus YKL048C, strain ELM1, hits give low values",0.981
same,normalized growth,"locus YKL067W, strain YNK1, hits give low values",0.969
same,normalized growth,"locus YKL101W, strain HSL1, hits give low values",0.933
same,normalized growth,"locus YKL193C, strain SDS22, hits give low values",0.957
same,normalized growth,"locus YKL203C, strain TOR2, hits give low values",1.06
same,normalized growth,"locus YLR113W, strain HOG1, hits give low values",0.76 (active)
same,normalized growth,"locus YLR133W, strain CKI1, hits give low values",0.969
same,normalized growth,"locus YLR403W, strain SFP1, hits give low values",0.889
same,normalized growth,"locus YML070W, strain DAK1, hits give low values",0.948
same,normalized growth,"locus YMR001C, strain CDC5, hits give low values",0.957
same,normalized growth,"locus YMR205C, strain PFK2 (second series), hits give low values",0.969
same,normalized growth,"locus YMR277W, strain FCP1, hits give low values",0.966
same,normalized growth,"locus YNL006W, strain LST8, hits give low values",0.975
same,normalized growth,"locus YNL020C, strain ARK1, hits give low values",0.958
same,normalized growth,"locus YNL161W, strain CBK1, hits give low values",0.958
same,normalized growth,"locus YNL183C, strain NPR1, hits give low values",0.969
same,normalized growth,"locus YNL207W, strain RIO2, hits give low values",0.938
same,normalized growth,"locus YNL222W, strain SSU72, hits give low values",0.963
same,normalized growth,"locus YNL307C, strain MCK1 (second series), hits give low values",0.921
same,normalized growth,"locus YOL078W, strain AVO1, hits give low values",0.958
same,normalized growth,"locus YOL136C, strain PFK27, hits give low values",0.936
same,normalized growth,"locus YOR061W, strain CKA2, hits give low values",0.975
same,normalized growth,"locus YOR119C, strain RIO1, hits give low values",1.01
same,normalized growth,"locus YOR231W, strain MKK1, hits give low values",0.917
same,normalized growth,"locus YOR329C, strain SCD5, hits give low values",0.956
same,normalized growth,"locus YPL031C, strain PHO85, hits give low values",0.934
same,normalized growth,"locus YPL153C, strain RAD53, hits give low values",0.936
same,normalized growth,"locus YPL204W, strain HRR25, hits give low values",0.942
same,normalized growth,"locus YPL209C, strain IPL1, hits give low values",0.958
same,normalized growth,"locus YPL256C, strain CLN2, hits give low values",1.07
same,normalized growth,"locus YPR025C, strain CCL1, hits give low values",0.958
same,normalized growth,"locus YPR106W, strain ISR1, hits give low values",0.939
same,normalized growth,"locus YPR111W, strain DBF20, hits give low values",0.947
same,normalized growth,"strain NNK1, hits give low values",0.959
same,normalized growth,"strain TSCII, hits give low values",0.958
CCCN1CCOC2c3cc(O)ccc3OCC21 (configuration not stated),normalized growth,"locus YAL040C, strain CLN3, hits give low values",0.983
same,normalized growth,"locus YCL061C, strain MRC1 (second series), hits give low values",0.993
same,normalized growth,"locus YDR150W, strain NUM1, hits give low values",0.988
same,normalized growth,"locus YDR363W, strain ESC2, hits give low values",0.96
same,normalized growth,"locus YER002W, strain NOP16, hits give low values",1
same,normalized growth,"locus YGR229C, strain SMI1, hits give low values",1.03
same,normalized growth,[3],1.01
same,normalized growth,"locus YMR263W, strain SAP30, hits give low values",1
same,normalized growth,[4],1.02
same,normalized growth,"locus YNL128W, strain TEP1, hits give low values",0.993
same,normalized growth,"locus YNL175C, strain NOP13, hits give low values",0.984
same,normalized growth,"locus YNL197C, strain WHI3, hits give low values",0.975
same,normalized growth,"locus YNL224C, strain SQS1, hits give low values",1
same,normalized growth,[5],0.994
same,normalized growth,"locus YOR083W, strain WHI5 (second series), hits give low values",0.983
same,normalized growth,[6],0.998
